Data reported in publication PMC7862700, “An all-to-all approach to the identification of sequence-specific readers for epigenetic DNA modifications on cytosine”.

Assays:
Test in all cases: DAPPL (digital affinity profiling via proximity ligation, sequencing); 10 mM Tris-HCl pH 7.5, 50 mM NaCl, 1 mM DTT, 4% glycerol, room temperature, 30 min; GST-TFs on glutathione beads, 16-mer random dsDNA library, 0.1% formaldehyde crosslink after washing; high values mean tight binding
HSF1 = HSF1 (Homo sapiens, UniProt Q00613 1-529); settings: protein: recombinant; tags: N-terminal GST; chain copies: 3; dsDNA, one strand shown
Sequence of HSF1 (Q00613 whole entry, the tested form may be a part): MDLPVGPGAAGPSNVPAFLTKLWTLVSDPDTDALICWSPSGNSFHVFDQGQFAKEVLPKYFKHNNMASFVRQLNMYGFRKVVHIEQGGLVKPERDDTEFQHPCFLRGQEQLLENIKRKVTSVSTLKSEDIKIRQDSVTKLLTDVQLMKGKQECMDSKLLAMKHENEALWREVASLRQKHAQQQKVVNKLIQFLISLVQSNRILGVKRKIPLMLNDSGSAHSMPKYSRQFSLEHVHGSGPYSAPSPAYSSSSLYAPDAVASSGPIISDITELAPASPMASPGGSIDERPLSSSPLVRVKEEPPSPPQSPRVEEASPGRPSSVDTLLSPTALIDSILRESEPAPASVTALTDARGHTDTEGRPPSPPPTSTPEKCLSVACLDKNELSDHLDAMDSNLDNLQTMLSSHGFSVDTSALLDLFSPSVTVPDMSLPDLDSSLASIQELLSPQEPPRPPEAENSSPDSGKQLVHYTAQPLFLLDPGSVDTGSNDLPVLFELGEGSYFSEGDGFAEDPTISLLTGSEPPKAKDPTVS
Summary of the method: (§1)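 Human transcription factors were made in yeast as GST fusions, captured on glutathione beads and barcoded with DNA. With a tag-only sample included, the pool was incubated with 200 nmole of a random double-stranded 16-mer DNA library in Tris/NaCl/DTT/glycerol buffer at room temperature for 30 min, then crosslinked with 0.1% formaldehyde after washing, ligated by proximity, amplified and sequenced. For binding signal, each hexamer's read frequency for a factor is divided by its frequency for the tag-only sample.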

SPIC = target: T1, SPIC (Homo sapiens, UniProt Q8N5J4 1-248); settings: protein: recombinant; tags: N-terminal GST; dsDNA, one strand shown
T1 sequence: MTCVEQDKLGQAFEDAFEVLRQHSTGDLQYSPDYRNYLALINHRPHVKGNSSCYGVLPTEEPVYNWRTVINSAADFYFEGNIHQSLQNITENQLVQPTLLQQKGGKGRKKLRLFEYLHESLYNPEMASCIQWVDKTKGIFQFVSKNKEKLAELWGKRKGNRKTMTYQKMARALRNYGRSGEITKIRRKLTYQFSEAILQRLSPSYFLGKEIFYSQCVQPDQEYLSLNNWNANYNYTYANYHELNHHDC
Summary of the method: as §1

ELK4 = target: T2, ELK4 (Homo sapiens, UniProt P28324-2 1-405); settings: protein: recombinant; tags: N-terminal GST; dsDNA, one strand shown
T2 sequence: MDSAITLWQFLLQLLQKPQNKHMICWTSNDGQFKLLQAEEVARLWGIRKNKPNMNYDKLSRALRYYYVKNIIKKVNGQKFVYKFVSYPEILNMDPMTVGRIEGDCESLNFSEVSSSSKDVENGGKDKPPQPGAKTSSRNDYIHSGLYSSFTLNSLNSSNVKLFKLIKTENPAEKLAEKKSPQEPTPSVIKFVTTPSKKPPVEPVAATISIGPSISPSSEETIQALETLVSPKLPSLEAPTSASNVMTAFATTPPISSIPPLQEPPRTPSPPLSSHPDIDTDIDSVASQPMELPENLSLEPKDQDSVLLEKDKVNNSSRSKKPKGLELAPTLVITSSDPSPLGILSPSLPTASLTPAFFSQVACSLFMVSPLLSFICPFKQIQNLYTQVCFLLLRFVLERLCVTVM
Summary of the method: as §1

ETV2 = target: T3, ETV2 (Homo sapiens, UniProt O00321 1-342); settings: protein: recombinant; tags: N-terminal GST; dsDNA, one strand shown
T3 sequence: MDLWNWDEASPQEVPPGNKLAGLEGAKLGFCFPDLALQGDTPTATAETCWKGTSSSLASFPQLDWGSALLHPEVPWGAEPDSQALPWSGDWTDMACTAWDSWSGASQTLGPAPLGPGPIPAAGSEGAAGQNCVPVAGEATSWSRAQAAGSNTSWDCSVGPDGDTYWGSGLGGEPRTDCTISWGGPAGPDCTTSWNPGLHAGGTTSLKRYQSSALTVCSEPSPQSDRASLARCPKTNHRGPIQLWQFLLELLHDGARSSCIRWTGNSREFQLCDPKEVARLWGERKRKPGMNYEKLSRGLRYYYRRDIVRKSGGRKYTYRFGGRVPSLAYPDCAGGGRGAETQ
Summary of the method: as §1

ELK1 = target: T4, ELK1 (Homo sapiens, UniProt P19419 1-428); settings: protein: recombinant; tags: N-terminal GST; dsDNA, one strand shown
T4 sequence: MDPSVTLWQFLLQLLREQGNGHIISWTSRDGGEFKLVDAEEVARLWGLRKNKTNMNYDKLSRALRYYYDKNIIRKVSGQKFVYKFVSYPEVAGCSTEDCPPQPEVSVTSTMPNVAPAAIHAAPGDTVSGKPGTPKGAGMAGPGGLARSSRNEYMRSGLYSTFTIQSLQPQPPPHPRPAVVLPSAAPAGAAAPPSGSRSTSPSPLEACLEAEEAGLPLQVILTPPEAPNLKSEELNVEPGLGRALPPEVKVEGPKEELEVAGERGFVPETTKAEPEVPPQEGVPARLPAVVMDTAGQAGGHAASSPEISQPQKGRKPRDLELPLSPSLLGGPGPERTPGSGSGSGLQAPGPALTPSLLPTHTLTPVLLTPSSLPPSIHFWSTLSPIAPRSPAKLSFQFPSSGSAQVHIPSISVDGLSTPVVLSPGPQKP
Summary of the method: as §1

ERF = target: T5, ERF (Homo sapiens, UniProt P50548 1-548); settings: protein: recombinant; tags: N-terminal GST; dsDNA, one strand shown
T5 sequence: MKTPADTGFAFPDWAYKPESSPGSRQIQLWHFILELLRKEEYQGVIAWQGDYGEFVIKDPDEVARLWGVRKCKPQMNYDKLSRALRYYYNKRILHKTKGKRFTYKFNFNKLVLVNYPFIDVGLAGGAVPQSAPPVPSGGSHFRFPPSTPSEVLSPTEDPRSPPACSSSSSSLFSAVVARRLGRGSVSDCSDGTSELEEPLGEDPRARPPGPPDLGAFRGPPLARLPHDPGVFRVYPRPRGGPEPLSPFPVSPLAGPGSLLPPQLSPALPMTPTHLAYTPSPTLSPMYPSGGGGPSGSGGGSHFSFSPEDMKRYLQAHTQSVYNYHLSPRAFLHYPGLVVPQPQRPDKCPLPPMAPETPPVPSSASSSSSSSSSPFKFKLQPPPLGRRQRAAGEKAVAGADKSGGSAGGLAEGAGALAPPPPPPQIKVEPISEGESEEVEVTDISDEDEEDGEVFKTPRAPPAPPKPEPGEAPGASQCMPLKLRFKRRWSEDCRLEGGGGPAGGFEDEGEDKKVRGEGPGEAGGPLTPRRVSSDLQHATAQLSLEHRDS
Summary of the method: as §1

ETV3L = target: T6, ETV3L (Homo sapiens, UniProt Q6ZN32 1-361); settings: protein: recombinant; tags: N-terminal GST; dsDNA, one strand shown
T6 sequence: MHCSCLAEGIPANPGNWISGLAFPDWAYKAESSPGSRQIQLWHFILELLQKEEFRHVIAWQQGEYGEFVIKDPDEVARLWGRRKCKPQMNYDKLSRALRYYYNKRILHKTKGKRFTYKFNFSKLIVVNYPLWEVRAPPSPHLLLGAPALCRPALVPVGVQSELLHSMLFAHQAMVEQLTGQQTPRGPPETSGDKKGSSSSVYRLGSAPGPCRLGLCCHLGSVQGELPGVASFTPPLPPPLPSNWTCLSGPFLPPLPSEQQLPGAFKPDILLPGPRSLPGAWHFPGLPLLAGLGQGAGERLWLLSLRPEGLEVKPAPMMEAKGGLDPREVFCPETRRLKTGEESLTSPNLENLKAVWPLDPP
Summary of the method: as §1

ETV3 = target: T7, ETV3 (Homo sapiens, UniProt P41162-2 1-143); settings: protein: recombinant; tags: N-terminal GST; dsDNA, one strand shown
T7 sequence: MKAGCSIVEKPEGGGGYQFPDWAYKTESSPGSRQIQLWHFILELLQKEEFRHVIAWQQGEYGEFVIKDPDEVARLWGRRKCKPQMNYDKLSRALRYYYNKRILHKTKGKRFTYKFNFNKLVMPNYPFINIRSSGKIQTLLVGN
Summary of the method: as §1

ETV6 = ETV6 (Homo sapiens, UniProt P41212 1-452); settings: protein: recombinant; tags: N-terminal GST; dsDNA, one strand shown
Sequence of ETV6 (P41212 whole entry): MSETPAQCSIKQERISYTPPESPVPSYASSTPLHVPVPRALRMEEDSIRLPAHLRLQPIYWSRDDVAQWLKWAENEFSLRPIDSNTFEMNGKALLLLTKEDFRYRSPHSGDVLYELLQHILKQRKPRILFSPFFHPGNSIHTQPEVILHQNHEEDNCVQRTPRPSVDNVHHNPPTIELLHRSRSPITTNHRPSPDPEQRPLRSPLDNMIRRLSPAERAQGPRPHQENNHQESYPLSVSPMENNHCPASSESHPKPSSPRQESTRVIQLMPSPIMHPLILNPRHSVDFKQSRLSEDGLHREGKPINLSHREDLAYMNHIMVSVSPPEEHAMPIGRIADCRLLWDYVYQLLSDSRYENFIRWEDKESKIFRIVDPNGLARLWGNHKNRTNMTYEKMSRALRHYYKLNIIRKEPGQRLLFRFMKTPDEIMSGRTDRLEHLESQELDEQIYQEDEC
Summary of the method: as §1

Row | Sequence | binding signal (HSF1) | binding signal (SPIC) | binding signal (ELK4) | binding signal (ETV2) | binding signal (ELK1) | binding signal (ERF) | binding signal (ETV3L) | binding signal (ETV3) | binding signal (ETV6)
1 | GAGAAA | 1.49 fold enrichment (6-mer frequency, TF over GST control) |  |  |  |  |  |  |  | 
2 | GATGGA | 1.1 fold enrichment (6-mer frequency, TF over GST control) | 1.22 fold enrichment (6-mer frequency, TF over GST control) | 1.04 fold enrichment (6-mer frequency, TF over GST control) | 1.02 fold enrichment (6-mer frequency, TF over GST control) |  |  |  |  | 
3 | AGTATA | 1.01 fold enrichment (6-mer frequency, TF over GST control) | 1.07 fold enrichment (6-mer frequency, TF over GST control) | 1.03 fold enrichment (6-mer frequency, TF over GST control) | 1.06 fold enrichment (6-mer frequency, TF over GST control) | 1.05 fold enrichment (6-mer frequency, TF over GST control) | 1.01 fold enrichment (6-mer frequency, TF over GST control) | 1.02 fold enrichment (6-mer frequency, TF over GST control) | 1 fold enrichment (6-mer frequency, TF over GST control) | 1.06 fold enrichment (6-mer frequency, TF over GST control)
